Assay outcomes deposited in PubChem BioAssay by National Center for Advancing Translational Sciences (NCATS).
LT uptake inh – anthrax lethal toxin internalization inhibition | Cells, anthrax lethal toxin internalization, FRET ratio (460/530) | Potency, µM (titrated, usually from 40 µM), actives largely listed as inhibitors | 0.67% of 70,000 active; further: nearly all actives have a fitted effect of over 50% in size
SmPrx2 inh – blocks S. mansoni peroxiredoxin 2 enzymatic activity. S. mansoni Prx2 activity coupled to TGR/GSH (TGR is thioredoxin glutathione reductase), NADPH fluorescence loss, qHTS. Potency, µM. 0.07% of 65,000 active
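Prx2 activity was followed as the loss of NADPH fluorescence (ex 365/em 450 nm), read every 30 sec for 8 min after H2O2 start. The enzyme mix (50 nM Prx2, 25 nM TGR, GSH, NADPH; pH 7.4 phosphate buffer) was incubated with compound for 15 min at room temperature first.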
AmpC inh no det – AmpC beta-lactamase inhibition, detergent-free assay; P00811; Potency, µM (highest dose often 28.7 µM); 1.8% of 71,000 active; AmpC nitrocefin hydrolysis, absorbance 480 nm, no detergent
Target sequence (P00811 whole entry, looked up): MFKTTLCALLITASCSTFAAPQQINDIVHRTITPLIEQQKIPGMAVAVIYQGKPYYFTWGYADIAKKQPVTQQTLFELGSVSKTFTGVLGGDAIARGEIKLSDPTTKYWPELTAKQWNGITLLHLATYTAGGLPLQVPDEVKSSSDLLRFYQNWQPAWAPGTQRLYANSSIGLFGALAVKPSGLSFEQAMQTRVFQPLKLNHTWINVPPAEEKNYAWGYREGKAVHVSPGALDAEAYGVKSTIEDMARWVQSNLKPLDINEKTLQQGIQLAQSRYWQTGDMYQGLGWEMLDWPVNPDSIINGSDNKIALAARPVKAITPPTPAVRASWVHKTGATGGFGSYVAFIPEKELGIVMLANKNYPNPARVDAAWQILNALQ
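AmpC in 20 mM phosphate buffer pH 7.0 was preincubated 15 min at room temperature with compounds. Nitrocefin (800 uM stock) was then added and hydrolysis followed at 480 nm every 20 s for 4 min.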
AmpC det inh – inhibitors of E. coli AmpC beta-lactamase with detergent; P00811; AID 584; 0.09% of 71,000 active; purified AmpC, nitrocefin hydrolysis with detergent; Potency, µM (series often up to 28.7 µM); active means well fitted curve in the direction sought with a large enough effect; inconclusive means small, poorly fitted or top-dose-only effect
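E. coli AmpC (5.3 nM) in 20 mM phosphate pH 7.0 with 0.01% Triton X-100, preincubated 15 min RT with compound; nitrocefin (2 uL of 800 uM stock) hydrolysis followed by 480 nm absorbance every 20 s over 4 min.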
A number is an active result; . = inactive; ? = inconclusive; / = no result shown; [ ] = dose if it differs, or a comment. Hits are enriched below; roughly 2.4% of the tested compounds scored in any of these assays. Unless noted, the call rests on the fitted dose curve.

SMILES	LT uptake inh	SmPrx2 inh	AmpC inh no det	AmpC det inh
COc1ncc2nc(-c3ccc(F)cc3)c(=O)n(Cc3cccs3)c2n1	.	.	.	.
CCOc1ccc(NC(=O)CN2C(=O)COc3ccc(Cl)cc32)cc1	?	.	4µM[single pt active]	.
COc1ccc(OC)c(C2=NOC(C(=O)Nc3cc(C)nn3-c3ccccc3)C2)c1 (configuration not stated)	.	.	4µM[single pt active]	.
CCOC(=O)c1ccc(OCc2nc(-c3cccs3)no2)cc1	.	.	.	.
CCC(C)NC(=O)CS(=O)Cc1nc(-c2cccc(OC)c2)oc1C (configuration not stated)	.	.	4µM[single pt active]	.
CCn1c2ccccc2c2nnc(NCCCO)nc21	?	.	.[5.75 µM]	.[5.75 µM]
Cc1noc(NS(=O)(=O)c2ccc(NC(=O)COc3ccc(Cl)cc3Cl)cc2)c1C	?	/	6.31µM	.
CNS(=O)(=O)c1ccccc1C(=N)c1ccccc1	.[8 µM]	.	.[5.75 µM]	.[5.75 µM]
Cc1nc2cnc(Oc3ccccc3)nc2n(C)c1=O	.	.	.	.
COc1ccc(Cl)cc1-c1nc(-c2ccc(Br)o2)no1	.	.	3.16µM[single pt active]	.
COc1ccccc1-c1nnc2sc(COc3ccc(Cl)cc3Cl)nn12	10µM	.	.	.
CN1CCN(C(=O)C(Cc2ccccc2)NS(=O)(=O)c2ccc3c(c2)CCC(=O)N3)CC1 (configuration not stated)	.	.	4µM[single pt active]	.
N#CCCn1c(=O)cnc2cnc(Oc3cccc(Cl)c3)nc21	.	.	.	.
c1ccc(C2=Nn3c(nnc3-c3cc(-c4ccccc4)n[nH]3)SC2)cc1	13µM	.	.	.
CCC(C)NC(=O)c1ccc(CS(=O)(=O)c2ccc(OC)cc2)o1 (configuration not stated)	.	.	3.98µM[single pt active]	.
Cc1nc2cc(-c3cccc(F)c3)nn2c(C)c1CCC(=O)NC(C)CCc1ccco1 (configuration not stated)	?	/	.	.
COc1ccc([N+](=O)[O-])cc1N	/	/	.	.
Cc1nc(N2CCOCC2)c2nc(-c3ccccc3)n(CCN(C)C)c2n1	.	/	.	.
CO[C@H]1COC(=O)[C@H]2CCCN2C(=O)C/C=C\[C@@H](C)[C@H](OC)COC(=O)C/C=C\[C@@H]1C	.[1.6 µM]	/	/	/
COCCNC(=O)CN1C(=O)COc2ccc(Cl)cc21	.	.	.	.
COC(=O)[C@]1(C)CCC(c2ccc(C)cc2)=C(CC(=O)O)C1	.[8 µM]	.	.[5.75 µM]	.[5.75 µM]
COc1ccc2nc(NC(=O)C3CCN(S(=O)(=O)c4cccc5nsnc45)CC3)sc2c1	13µM	.	.	.
COc1cc2[nH]c(=O)c(C(=O)NCCCN3CCCCC3)c(O)c2cc1OC	12.6µM	.	.	.
CCCCCCCCCCCCC(=O)N1CCCC[C@H]1CNC(=O)[C@@H](N)CCCCN	?	.	.	.
CC(=O)c1cc2c(cc1NC(=O)CN1CCN(C(=O)c3ccco3)CC1)OCO2	.	.	4µM[single pt active]	.
SMILES	LT uptake inh	SmPrx2 inh	AmpC inh no det	AmpC det inh
CCCCOc1ccc(S(=O)(=O)n2c(C)nc3ccccc32)cc1	?	.	.	.
CCCCOc1ccc(-c2c(C#N)c(N)nc(SCC(N)=O)c2C#N)cc1	?	.	20µM[single pt active]	.
O=C(CSc1nnc(-c2cc3ccccc3cc2O)n1Cc1ccco1)c1ccc(F)cc1	?	.	10µM	.
COC(=O)NC(/C(C(=O)OC)=C(\C)NCc1ccccc1)c1cccc(F)c1 (configuration not stated)	.[8 µM]	/	/	/
OCCN1CCN(c2ncnc3ccc(Br)cc23)CC1	.	.	4µM[single pt active]	.
C[C@@H](C(=O)Nc1ccc2ccccc2c1)[C@@H]1C[C@@]1(C)[C@@H](NS(=O)(=O)c1ccccc1)c1ccccc1	?	.	.	.
Cc1cccc(C)c1OCC(O)Cn1ccnc1C (configuration not stated)	.	.	4µM[single pt active]	.
CC(C)C[C@H]1C(=O)N2CCC[C@@H]2[C@]2(O)O[C@](NC(=O)[C@H]3C=C4c5cccc6[nH]cc(c56)C[C@H]4N(C)C3)(C(C)C)C(=O)N12	?	.	.	.
COc1ccc(Nc2ncnc3c2cnn3-c2ccccc2)cc1OC	?	.	.	.
COc1cccc2c1C(=O)c1c(O)c3c(c(O)c1C2=O)C[C@](O)(C(=O)CO)C[C@@H]3O[C@H]1C[C@H](N)[C@@H](O)[C@H](C)O1	.[8 µM]	.	.[5.75 µM]	.[5.75 µM]
CCOc1ccc2nc(NC(=O)Nc3cccs3)sc2c1	?	.	3.2µM[single pt active]	.
O=C(Nc1ccccc1)N1CCN(Cc2ccc3c(c2)OCO3)CC1	.	.	3.98µM[single pt active]	.
O=S(=O)(Nc1ccc2nc(-c3ccc(Br)o3)[nH]c2c1)c1ccccc1	/	.	3.16µM	.
CCCCC#CC1C=CC(Oc2ccc(OC)cc2)C(CO)O1 (configuration not stated)	.[8 µM]	/	/	/
